# DUX4 txn inh – DUX4-mediated transcription inhibition | 293T-iDUX4 ZSCAN4-Gaussia luciferase reporter, 24 h; hits give low values | activity change, negative = inhibition, % (concentration not given with the values) | 0.8% of 37,000 active | AID 1224904;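 active = mean inhibition of at least 10% in the main channel, exceeding the control channel by a set limit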;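 note: 0% = median of neutral control wells and -100% = median of positive control wells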
# * marks the source's active call; other numbers are inactive results; ! = a repeat was not active. This excerpt belongs to a sample that is enriched for hits.
SMILES,DUX4 txn inh
CCC(=O)Nc1ccc2c(c1)C(=O)N(C)C[C@@H](OC)[C@H](C)CN(C(=O)Cc1cccnc1)[C@H](C)CO2,6
COc1ccc2c3c([nH]c2c1)[C@@H](CO)N(C(=O)c1ccccn1)CC31CCN(C(=O)C2CC2)CC1,-1
COc1cccc(S(=O)(=O)N2C[C@@H]3N[C@H](C2)C3c2ccc(-c3ccccc3F)cc2)c1 (stereo partly specified),-69*!
C[C@@H]1CN([C@H](C)CO)C(=O)c2ccccc2-c2ccccc2CO[C@@H]1CN(C)Cc1cccc(F)c1,-7
Cn1cnc(CCNC(=O)C[C@@H]2CC[C@H]3[C@@H](COC[C@@H](O)CN3C(=O)Nc3ccccc3)O2)c1,7
Cc1ccc(S(=O)(=O)N2[C@@H]3CNC[C@H]2C3c2ccc(-c3ccc(C#N)cc3)cc2)cc1 (stereo partly specified),17
CN(C)C(=O)c1ccc(-c2ccc(C3[C@@H]4CN(S(=O)(=O)Cc5ccccc5)C[C@H]3N4)cc2)cc1 (stereo partly specified),5
CC(C)CC#Cc1ccc([C@@H]2[C@H](CO)N3CCCCN(S(=O)(=O)c4ccc(F)cc4)C[C@@H]23)cc1,1
Cc1noc(C)c1NC(=O)Nc1ccc2c(c1)C(=O)N(C)[C@@H]1CC[C@H](CC(=O)N[C@H]3CCN(Cc4ccccc4)C3)O[C@H]1CO2,-1
COc1cccc(CN2C[C@@H]3N[C@H](C2)C3c2ccc(-c3ccncc3)cc2)c1 (stereo partly specified),-26*!
C[C@H](CO)N1C[C@H](C)[C@@H](CN(C)Cc2ccccc2C(F)(F)F)OCc2ccccc2-c2c(n(C)c3ccccc23)C1=O,-46*
COc1ccc(C#Cc2ccc([C@@H]3[C@H]4CN(Cc5ccncc5)CCCCN4[C@H]3CO)cc2)cc1,-36*
Cc1ccccc1S(=O)(=O)N1CCCCN2[C@H](C1)[C@@H](c1ccc(-c3cccnc3)cc1)[C@@H]2CO,-5
C[C@@H](O)C#Cc1ccc([C@H]2[C@@H](CO)N3CCCCN(C(=O)c4ccc5c(c4)OCO5)C[C@@H]23)cc1,22
O=C(C[C@H]1CC[C@H](NC(=O)CN2CCOCC2)[C@@H](CO)O1)NC1CCC1,-5
CC(=O)N1CC2(C1)[C@@H](c1ccccc1)[C@H](CO)N2C(=O)c1ccncc1,-2
COc1ccc2c3c([nH]c2c1)[C@H](CO)N(Cc1ccc(Cl)cc1)CC31CN(S(C)(=O)=O)C1,-45*
COc1ccc(NC(=O)Nc2ccc3c(c2)C(=O)N([C@@H](C)CO)C[C@@H](C)[C@H](CN(C)S(=O)(=O)c2cccs2)OCCCC[C@@H](C)O3)cc1,-1
C/C=C/c1ccc([C@H]2[C@@H](CO)N(C(=O)CN(C)C)C23CN(C(=O)C2CCCCC2)C3)cc1,4
COc1ccccc1CN1[C@@H]2CNC[C@H]1C2c1ccc(-c2ccc(C#N)cc2)cc1 (stereo partly specified),1
CO[C@H]1CN(C)C(=O)c2ccc(NC(=O)C3CC3)cc2OC[C@H](C)N(Cc2cncnc2)C[C@H]1C,-1
Cc1cccc(-c2ccc([C@H]3[C@@H](CO)N4CCCCN(CCC(F)(F)F)C[C@H]34)cc2)c1,-39*
CCC(=O)Nc1ccc2c(c1)C(=O)N(C)C[C@@H](OC)[C@H](C)CN(C(=O)c1ccc(F)cc1)[C@@H](C)CO2,0
COc1ccccc1CN1CC[C@@H]2[C@@H](CO)Nc3ccc(-c4cccc(F)c4)cc3[C@@H]21,-24*
COc1ccccc1C(=O)N1C[C@@H]2[C@H](c3ccccc31)[C@@H](CO)N2CC1CCOCC1,1
SMILES,DUX4 txn inh
COc1ccc2c3c([nH]c2c1)[C@@H](CO)N(C(C)=O)CC31CN(C(=O)c2cccc(F)c2)C1,-9
C/C=C/c1ccc(C2[C@@H]3CN(S(=O)(=O)c4ccc(F)cc4)C[C@H]2N3)cc1 (stereo partly specified),2
C[C@H](CO)N1C[C@H](C)[C@@H](CN(C)C(=O)OCc2ccccc2)OCc2cnnn2CCCC1=O,-5
CCCNC(=O)N1CC2(CN(C)C2)c2c([nH]c3cc(OC)ccc23)[C@H]1CO,9
CCC(=O)N1CC2(CCN(Cc3ccncc3)CC2)c2c(n(C)c3cc(OC)ccc23)[C@@H]1CO,1
Cc1ccc(-c2cnc3c(c2)C(=O)N([C@H](C)CO)C[C@H](C)[C@@H](CN(C)Cc2ccccc2C(=O)O)O3)cc1,-2
O=C(C1CCOCC1)N1C[C@@H]2N[C@H](C1)C2c1ccc(-c2cncnc2)cc1 (stereo partly specified),19
COc1ccccc1C(=O)N1C[C@H]2[C@@H](c3ccccc31)[C@H](CO)N2C(=O)C1CCCCC1,-1
CS(=O)(=O)N1[C@H](C#N)[C@@H](c2ccc(/C=C/c3ccccc3)cc2)[C@H]1CO,4
COCC#Cc1ccc([C@H]2[C@H]3CN(Cc4cccnc4)CCCCN3[C@H]2CO)cc1,29
